A selection: hits, their analogues and other compounds. The true share with any hit is near 0.87%.
TDP1 block – blocks human tyrosyl-DNA phosphodiesterase 1; Q9NUW8; recombinant TDP1, AlphaScreen DNA substrate cleavage; Potency, µM (titrated, usually from 130 µM), actives largely listed as inhibitors; 350,000 tested, 0.28% active; AID 485290; also: nearly all actives have a fitted effect of over 40% in size
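Here, a 5' biotin and 3' phosphotyrosine-FITC DNA oligonucleotide reports Tdp1 activity: intact substrate bridges AlphaScreen beads, while cleavage leaves a 3' phosphate and drops signal. All incubations at room temperature.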
GCN5L2 inh – inhibitors of human GCN5L2 histone acetyltransferase. AID 504327. Q92830. Potency, µM (highest dose often 58.9 µM), usual class: inhibitors. GCN5L2 HAT assay, ThioGlo1 CoA-SH fluorescence. 390,000 tested, 0.21% active
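Enzyme at 20nM final was mixed with library compounds for 15 min at room temperature. Peptide H3(1-25) at 75uM, acetyl-CoA at 70uM and ThioGlo1 at 50uM were then added. Plates were read immediately and after 20 min (Ex340nm/Em540nm).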
APEX1 inh – APE1 (human) endonuclease inhibition; 350,000 tested, 0.35% active; recombinant APE1, TAMRA/BHQ-2 abasic DNA cleavage fluorescence; P27695; Potency, µM (doses to about 65.8 µM), actives largely listed as inhibitors; also: nearly all actives have a fitted effect of over 55% in size
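Step 1: APE1 (0.75 nM) with compound, 15 min RT. Step 2: add 50 nM fluorophore/quencher THF duplex. Step 3: three fluorescence reads 60 s apart (525/598 nm); read 3 minus read 1 = reaction progress.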
RECQ1 inh – inhibitors of human RECQ1 DNA helicase. 240,000 tested, 0.54% active. RECQ1 DNA unwinding, red fluorescence kinetic read. P46063. Potency, µM (titrated, usually from 57.3 µM), usual class: inhibitors; also: nearly all actives have a fitted effect of over 30% in size
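RECQ1T1 50 nM; forked duplex (20 bp + 30-nt ss tails) 200 nM, ATP 2 mM final; pH 8.0, 2 mM MgCl2, 2.5 ug/ml poly(dI-dC); 15 min compound preincubation; discontinuous kinetic read over 2 h at RT.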
BLM helicase inh – blocks DNA unwinding by human BLM helicase; recombinant BLM DNA unwinding, fluorescence dequenching; P54132; AID 2528; Potency, µM (doses to about 56.1 µM), most hits filed as inhibitors; 350,000 tested, 0.2% active; also: nearly all actives have a fitted effect of over 35% in size
Of the large screens only hits and unclear results are named; the others gave an inactive call; ! = not active in a repeat. Calls follow the shape of the dose curve; as a rule, active = well fitted curve in the direction sought with a large enough effect; inconclusive = small, poorly fitted or top-dose-only effect, or another doubt; inactive = no such curve, though single readings can be large; an effect the other way counts as inactive or inconclusive.

C[C@]12O[C@H](C[C@]1(O)CO)n1c3ccccc3c3c4c(c5c6ccccc6n2c5c31)CNC4=O	GCN5L2 inh inconclusive (no result: TDP1 block, APEX1 inh, RECQ1 inh)
CC[n+]1c(-c2ccccc2)c2cc(N)ccc2c2ccc(N)cc21	GCN5L2 inh inconclusive, APEX1 inh 31.6µM!, RECQ1 inh 31.6µM!, BLM helicase inh inconclusive
Cc1ccc(C2N3CCCN23)cc1 (stereo unspecified)	none (no result: TDP1 block)
CC(C)=CCCC1(C)C=Cc2c(O)c3c(c(CC=C(C)C)c2O1)OC12C(=CC4CC1C(C)(C)OC2(C/C=C(/C)C(=O)O)C4=O)C3=O (stereo unspecified)	GCN5L2 inh 31.6µM, BLM helicase inh 28.2µM
C#CCN(C)[C@@H](C)Cc1ccccc1	GCN5L2 inh 11.2µM (no result: APEX1 inh)
O=C(Nc1ccc2ccccc2c1)c1nn(C23CC4CC(CC(C4)C2)C3)cc1Br	APEX1 inh 4.47µM
CNc1ccc2oc(C[C@@H]3OC4(CC[C@@H]3C)O[C@H](C(C)C(=O)c3ccc[nH]3)[C@H](C)C[C@H]4C)nc2c1C(=O)O (stereo partly specified)	GCN5L2 inh inconclusive
O=C1OC2(c3cc(Br)c(O)cc3Oc3c2cc(Br)c(O)[c]3[Hg])c2ccccc21 (stereo unspecified)	APEX1 inh 12.6µM (no result: TDP1 block, GCN5L2 inh, RECQ1 inh, BLM helicase inh)
C[N+]1([O-])[C@@H]2CC(OC(=O)[C@@H](CO)c3ccccc3)C[C@@H]1[C@H]1O[C@H]12 (stereo partly specified)	GCN5L2 inh 10µM! (no result: APEX1 inh)
Cc1cc(C)cc(OCCOc2cccc(C=C3C(=O)NC(=O)NC3=O)c2)c1	TDP1 block 79.4µM (no result: RECQ1 inh)
O=C(O)c1cc[c]([Hg][Cl])cc1	TDP1 block inconclusive, GCN5L2 inh 0.251µM (no result: BLM helicase inh)
CC(C)(OOC(C)(C)c1ccccc1)c1ccccc1	none (no result: GCN5L2 inh, BLM helicase inh)
CC(C)N1C(=O)/C(=C/C=C/c2ccco2)C(=O)N(Cc2ccco2)C1=O	GCN5L2 inh inconclusive, APEX1 inh inconclusive, RECQ1 inh 10µM, BLM helicase inh inconclusive
C=CCn1c(O)c(/C=C2/C=CC=N2)c(=O)[nH]c1=O	RECQ1 inh 11.2µM
C=CC(=O)OCC(C)C	none (no result: GCN5L2 inh, BLM helicase inh)
COc1ccc(C[C@H]2c3cc(OC)c(OC)cc3CCN2C)cc1OC	GCN5L2 inh 8.91µM
CC(=O)O[C@H]1C(=O)[C@@]2(C)C([C@H](OC(=O)c3ccccc3)[C@]3(O)C[C@H](OC(=O)[C@H](O)[C@@H](NC(=O)c4ccccc4)c4ccccc4)C(C)=C1C3(C)C)[C@]1(OC(C)=O)CO[C@@H]1C[C@@H]2OC(=O)[C@H](C)NC(=O)c1ccc(-c2c3ccc(=O)cc-3oc3cc(O)ccc23)c(C(=O)O)c1 (stereo partly specified)	GCN5L2 inh inconclusive, APEX1 inh 3.16µM, RECQ1 inh 3.16µM, BLM helicase inh 3.16µM
Brc1c(Br)c(Br)c2n[nH]nc2c1Br	GCN5L2 inh 28.2µM, RECQ1 inh inconclusive, BLM helicase inh inconclusive
COc1ccc(C(=O)N2CCC3(CC2)OCCO3)cc1	none (no result: TDP1 block, RECQ1 inh)
CC(C)CCCC1(C)C=Cc2c(O)c3c(c(CCC(C)C)c2O1)OC12C(CC4CC1C(C)(C)OC2(CCC(C)C(=O)O)C4O)C3=O (stereo unspecified)	GCN5L2 inh inconclusive
CCC1CN2CCc3cc(OC)c(OC)cc3C2CC1CC1NCCc2cc(OC)c(OC)cc21 (stereo unspecified)	none
CC(C)=CCCC1(C)C=Cc2c(O)c3c(c(CC=C(C)C)c2O1)OC12C(=CC4CC1C(C)(C)OC2(C/C=C(/C)C(=O)O)C4O)C3=O (stereo unspecified)	GCN5L2 inh 12.6µM, BLM helicase inh 22.4µM
Cc1cccc2c3c(ccc12)C1=C(C(=O)C3=O)[C@@H](C)CO1	none
COc1ccc(/C=C2/C(=O)N(Cc3ccco3)C(=O)N(C(C)C)C2=O)cc1	GCN5L2 inh inconclusive, APEX1 inh 22.4µM, RECQ1 inh 25.1µM

Assay outcomes as filed in PubChem.
